Measurements: PubChem BioAssay (EPA / NIEHS)
The source made the active and inactive calls. How the source made its calls: active means hit-call score of the fitted dose curve at least 0.9, where 1 is the maximum; inactive means score below 0.9.

What was measured:
[1] = ATG_DR4_LXR_CIS: Attagene CIS-FACTORIAL HepG2 Assay for human Liver X Receptor (LXR), DR4 submotif (AID 2282929); conditions: HepG2 Attagene DR4 cis-reporter, mRNA transcription; AC50: actives raise or lower the signal unless noted; outcome: actives raise or lower the signal unless noted
How it was run: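 HepG2 cells transiently transfected with cis-promoter-driven multiplexed reporter units (DR4 element) were dosed for 24 h. Reporter mRNA was quantified by RT-PCR, fluorescent primer extension, HpaI digestion and capillary electrophoresis; bidirectional fitting versus DMSO baseline.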

[2] = molecular target: Aryl hydrocarbon receptor (Homo sapiens) (UniProt P35869); test: ATG_Ahr_CIS: Attagene CIS-FACTORIAL HepG2 Assay for human Aryl Hydrocarbon Receptor (Ahr) (AID 2282930); conditions: HepG2 AhR cis-factorial reporter transcription; actives raise or lower the signal
Chain of Aryl hydrocarbon receptor (Homo sapiens) (P35869 whole entry, looked up): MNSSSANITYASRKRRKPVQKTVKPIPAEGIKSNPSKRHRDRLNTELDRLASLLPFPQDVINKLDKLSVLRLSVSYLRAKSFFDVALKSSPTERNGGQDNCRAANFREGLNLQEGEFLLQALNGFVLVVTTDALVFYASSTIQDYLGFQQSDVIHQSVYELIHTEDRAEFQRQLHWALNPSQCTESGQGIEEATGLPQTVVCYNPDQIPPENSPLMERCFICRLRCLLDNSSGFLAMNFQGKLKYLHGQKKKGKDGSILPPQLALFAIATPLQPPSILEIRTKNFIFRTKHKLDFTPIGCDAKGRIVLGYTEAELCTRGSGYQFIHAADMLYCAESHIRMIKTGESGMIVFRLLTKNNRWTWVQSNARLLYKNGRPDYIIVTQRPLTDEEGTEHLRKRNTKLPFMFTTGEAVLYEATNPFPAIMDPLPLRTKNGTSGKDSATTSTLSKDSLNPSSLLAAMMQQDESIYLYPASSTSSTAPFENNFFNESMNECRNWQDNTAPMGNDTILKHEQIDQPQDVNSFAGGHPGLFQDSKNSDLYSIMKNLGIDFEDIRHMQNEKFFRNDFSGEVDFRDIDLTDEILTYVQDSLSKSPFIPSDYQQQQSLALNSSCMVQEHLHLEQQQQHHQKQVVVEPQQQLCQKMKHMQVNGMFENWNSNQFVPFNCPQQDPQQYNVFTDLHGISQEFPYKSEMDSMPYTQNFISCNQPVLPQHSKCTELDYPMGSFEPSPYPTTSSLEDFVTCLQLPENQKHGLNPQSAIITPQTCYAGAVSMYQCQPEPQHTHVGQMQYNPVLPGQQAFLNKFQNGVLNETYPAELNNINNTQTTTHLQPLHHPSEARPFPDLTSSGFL
How it was run: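 HepG2 cells transiently transfected with cis-element-driven multiplexed reporter transcription units; endogenous transcription factor activity measured as reporter mRNA 24 h after dosing. RT-PCR, 6-FAM labelling, HpaI digestion, capillary electrophoresis; bidirectional fitting versus DMSO baseline.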

[3] = ATG_AP_1_CIS: Attagene CIS-FACTORIAL HepG2 Assay for human Activator Protein 1 (AP-1) (AID 2282931); conditions: HepG2 Attagene cis-factorial AP-1 reporter mRNA; actives raise or lower the signal
How it was run: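 HepG2 cells transiently transfected with cis-element-driven multiplex reporter units; 24 h compound exposure. Reporter mRNA quantified by RT-PCR, FAM-labelled fragments resolved by capillary electrophoresis; bidirectional fit versus DMSO baseline.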

[4] = ATG_AP_2_CIS: Attagene CIS-FACTORIAL HepG2 Assay for human Activator Protein 2 (AP-2) (AID 2282932); conditions: HepG2 AP-2 cis-reporter, Attagene transcription factor profiling; AC50: actives raise or lower the signal unless noted; outcome: actives raise or lower the signal unless noted
How it was run: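 Cells (HepG2) transfected with promoter-driven reporter constructs, treated 24 h. Total RNA reverse-transcribed, reporter cDNA PCR-amplified, FAM-labelled by primer extension, digested, resolved by capillary electrophoresis. Activity fitted both directions versus DMSO.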

[5] = ATG_BRE_CIS: Attagene CIS-FACTORIAL HepG2 Assay for human Bone Morphogenetic Protein (BMP) Response Element (BRE) (AID 2282933); conditions: HepG2 BMP response element reporter, Attagene transcription factor profiling; actives raise or lower the signal
How it was run: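 Fluorescence-labelled reporter cDNA fragments, separated by capillary electrophoresis, gave the signal for this component of a 52-readout multiplex. HepG2 cells were transfected, exposed to chemicals for 24 h, and compared with DMSO using bidirectional fitting.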

[6] = molecular target: Retinoic acid receptor alpha (Homo sapiens) (UniProt P10276); test: ATG_DR5_RAR_CIS: Attagene CIS-FACTORIAL HepG2 Assay for human Retinoic Acid Receptor Alpha (RARE), DR5 submotif (AID 2282934); conditions: HepG2 Attagene cis-factorial RARE DR5 reporter, mRNA; actives raise or lower the signal
Chain of Retinoic acid receptor alpha (Homo sapiens) (P10276 whole entry, looked up): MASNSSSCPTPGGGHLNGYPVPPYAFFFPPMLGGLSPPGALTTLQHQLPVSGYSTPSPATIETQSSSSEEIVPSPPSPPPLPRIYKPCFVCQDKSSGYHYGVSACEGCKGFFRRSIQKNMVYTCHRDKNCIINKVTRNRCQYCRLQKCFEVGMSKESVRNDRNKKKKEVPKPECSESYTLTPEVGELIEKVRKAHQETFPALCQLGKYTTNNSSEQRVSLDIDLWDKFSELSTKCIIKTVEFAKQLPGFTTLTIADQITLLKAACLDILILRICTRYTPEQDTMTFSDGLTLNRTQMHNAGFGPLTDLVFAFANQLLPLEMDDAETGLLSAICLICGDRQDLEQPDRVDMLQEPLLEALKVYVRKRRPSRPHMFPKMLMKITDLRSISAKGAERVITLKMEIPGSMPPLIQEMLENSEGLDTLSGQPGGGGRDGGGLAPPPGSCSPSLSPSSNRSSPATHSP
How it was run: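 HepG2 cells transiently transfected with multiplexed reporter units under cis (DR5 RARE) promoters, so endogenous transcription factor activity is measured. After 24 h compound exposure, reporter mRNA is quantified by RT-PCR with fluorescent labelling and capillary electrophoresis; bidirectional fitting versus DMSO.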

[7] = molecular target: Transcription factor E2F1 (Homo sapiens) (UniProt Q01094); test: ATG_E2F_CIS: Attagene CIS-FACTORIAL HepG2 Assay for human E2F Transcription Factor 1 (AID 2282935); conditions: HepG2 Attagene cis-reporter, E2F reporter RNA transcripts; actives raise or lower the signal
Chain of Transcription factor E2F1 (Homo sapiens) (Q01094 whole entry, looked up): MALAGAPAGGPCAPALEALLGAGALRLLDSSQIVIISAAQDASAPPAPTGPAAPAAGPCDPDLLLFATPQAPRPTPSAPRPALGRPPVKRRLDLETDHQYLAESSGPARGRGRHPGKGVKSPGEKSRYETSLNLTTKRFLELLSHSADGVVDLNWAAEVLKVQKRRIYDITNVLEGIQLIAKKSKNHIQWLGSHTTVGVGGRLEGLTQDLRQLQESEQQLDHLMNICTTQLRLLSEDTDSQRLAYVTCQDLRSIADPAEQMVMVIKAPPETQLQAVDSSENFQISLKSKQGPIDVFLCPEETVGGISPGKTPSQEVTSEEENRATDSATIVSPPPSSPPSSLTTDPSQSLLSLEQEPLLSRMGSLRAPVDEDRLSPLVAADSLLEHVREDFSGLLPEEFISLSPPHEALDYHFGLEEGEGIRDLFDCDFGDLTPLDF
How it was run: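 First, HepG2 cells were transfected with reporter transcription units. Next, they were dosed for 24 h. Then RNA was isolated, converted to cDNA, PCR-amplified, FAM-labeled, HpaI-digested and analyzed by capillary electrophoresis.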

[8] = ATG_E_Box_CIS: Attagene CIS-FACTORIAL HepG2 Assay for human Enhancer Box (E-box) (AID 2282936); conditions: HepG2 E-box cis-reporter transcription, actives raise or lower the signal
How it was run: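 Endogenous transcription factor activity was sensed in human HepG2 liver cells through transfected cis-promoter reporter units. After 24 h of dosing, total RNA was reverse-transcribed and reporter cDNA resolved by capillary electrophoresis.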

[9] = ATG_M_61_CIS: Attagene CIS-FACTORIAL HepG2 Assay for M61 Transcription Factor (Internal Marker) (AID 2282937); conditions: HepG2 Attagene CIS-FACTORIAL M61 internal marker reporter; actives raise or lower the signal
How it was run: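 HepG2 cells transiently transfected with cis-element-driven multiple reporter transcription units, dosed for 24 h. Reporter mRNA measured by RT-PCR, 6-FAM primer-extension labelling, HpaI digestion and capillary electrophoresis; bidirectional fit versus DMSO baseline.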

[10] = ATG_EGR_CIS: Attagene CIS-FACTORIAL HepG2 Assay for human Early Growth Response 1 (EGR1) (AID 2282938); conditions: HepG2 Attagene CIS-FACTORIAL EGR reporter mRNA; actives raise or lower the signal
How it was run: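 HepG2 cells transiently transfected with cis-promoter-driven multiplexed reporter transcription units; reporter mRNA measured 24 h after compound dosing by RT-PCR, 6-FAM primer extension, HpaI digestion and capillary electrophoresis. Bidirectional fit versus DMSO baseline.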

[11] = ATG_ERE_CIS: Attagene CIS-FACTORIAL HepG2 Assay for Estrogen Response Element (ERE) (AID 2282940); conditions: HepG2 ERE cis-reporter, Attagene RNA transcript; actives raise or lower the signal
How it was run: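 After a 24 h chemical treatment, RNA from reporter-transfected HepG2 cells is reverse-transcribed, PCR-amplified and fluorescently labelled. Fragments separated by capillary electrophoresis give reporter signal; DMSO serves as negative control.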

[12] = ATG_Ets_CIS: Attagene CIS-FACTORIAL HepG2 Assay for human Erythroblast Transformation Specific (ETS) (AID 2282941); conditions: HepG2 ETS cis-reporter transcription; AC50: actives raise or lower the signal unless noted; outcome: actives raise or lower the signal unless noted
How it was run: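 RT-PCR/capillary electrophoresis fluorescence read-out of reporter mRNA; HepG2 transient multi-reporter transfection; 24 h compound exposure; gain or loss of signal fitted bidirectionally relative to DMSO.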

[13] = molecular target: Hepatocyte nuclear factor 3-beta (Homo sapiens) (UniProt Q9Y261); test: ATG_FoxA2_CIS: Attagene CIS-FACTORIAL HepG2 Assay for human Forkhead box A2 (FOXA2) (AID 2282942); conditions: HepG2 cis-reporter transcription factor activity, 24 h; actives raise or lower the signal
Chain of Hepatocyte nuclear factor 3-beta (Homo sapiens) (Q9Y261 whole entry, looked up): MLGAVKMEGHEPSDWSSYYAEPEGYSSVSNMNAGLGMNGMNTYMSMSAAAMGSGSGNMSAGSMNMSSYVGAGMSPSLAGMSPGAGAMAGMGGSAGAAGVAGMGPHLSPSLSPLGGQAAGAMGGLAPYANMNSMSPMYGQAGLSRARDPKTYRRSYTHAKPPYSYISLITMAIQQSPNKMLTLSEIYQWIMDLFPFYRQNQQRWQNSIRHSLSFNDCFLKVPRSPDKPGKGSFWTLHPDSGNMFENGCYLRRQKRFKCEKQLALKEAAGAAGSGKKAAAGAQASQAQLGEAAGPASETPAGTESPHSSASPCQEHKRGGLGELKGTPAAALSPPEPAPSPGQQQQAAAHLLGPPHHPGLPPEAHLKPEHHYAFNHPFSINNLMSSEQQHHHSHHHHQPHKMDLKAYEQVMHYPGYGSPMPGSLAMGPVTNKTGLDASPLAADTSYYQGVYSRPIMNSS
How it was run: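 HepG2 cells transiently transfected with multiple cis-regulated reporter transcription units, dosed for 24 h. Reporter mRNA measured by RT-PCR, 6-FAM labelling, HpaI digestion and capillary electrophoresis; bidirectional fitting against DMSO baseline.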

[14] = ATG_FoxO_CIS: Attagene CIS-FACTORIAL HepG2 Assay for human Forkhead box O (FoxO) (AID 2282943); conditions: HepG2 Attagene cis-reporter, FoxO element, mRNA; actives raise or lower the signal
How it was run: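 HepG2 cells transiently transfected with cis-promoter-driven multiple reporter transcription units; 24 h after chemical dosing, reporter mRNA quantified by RT-PCR, fluorescent primer extension, HpaI digestion and capillary electrophoresis. Bidirectional fitting versus DMSO baseline.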

[15] = ATG_GATA_CIS: Attagene CIS-FACTORIAL HepG2 Assay for human GATA Binding Protein (AID 2282944); conditions: HepG2 GATA cis-element reporter, Attagene multiplex mRNA; actives raise or lower the signal
How it was run: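 Cells: HepG2, transiently transfected with cis-regulated reporter transcription units. Exposure: 24 h. Detection: RT-PCR plus capillary electrophoresis of FAM-labeled fragments. Analysis: bidirectional, DMSO as baseline.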

[16] = ATG_GLI_CIS: Attagene CIS-FACTORIAL HepG2 Assay for human Zinc Finger Protein GLI1 (AID 2282945); conditions: HepG2, Attagene cis-factorial reporter mRNA, GLI element; actives raise or lower the signal
How it was run: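 HepG2 cells transiently transfected with cis-promoter multiplexed reporter units report endogenous transcription factor activity. After 24 h chemical exposure, reporter mRNA was quantified by RT-PCR, 6-FAM labelling, HpaI digestion and capillary electrophoresis, with bidirectional fitting against DMSO.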

[17] = molecular target: Bile acid receptor (Homo sapiens) (UniProt Q96RI1); test: ATG_IR1_CIS: Attagene CIS-FACTORIAL HepG2 Assay for human Nuclear Receptor Subfamily 1 Group H Member 4 (NR1H4), IR1 submotif (AID 2282946); conditions: IR1 reporter transcription, actives raise or lower the signal
Chain of Bile acid receptor (Homo sapiens) (Q96RI1 whole entry, looked up): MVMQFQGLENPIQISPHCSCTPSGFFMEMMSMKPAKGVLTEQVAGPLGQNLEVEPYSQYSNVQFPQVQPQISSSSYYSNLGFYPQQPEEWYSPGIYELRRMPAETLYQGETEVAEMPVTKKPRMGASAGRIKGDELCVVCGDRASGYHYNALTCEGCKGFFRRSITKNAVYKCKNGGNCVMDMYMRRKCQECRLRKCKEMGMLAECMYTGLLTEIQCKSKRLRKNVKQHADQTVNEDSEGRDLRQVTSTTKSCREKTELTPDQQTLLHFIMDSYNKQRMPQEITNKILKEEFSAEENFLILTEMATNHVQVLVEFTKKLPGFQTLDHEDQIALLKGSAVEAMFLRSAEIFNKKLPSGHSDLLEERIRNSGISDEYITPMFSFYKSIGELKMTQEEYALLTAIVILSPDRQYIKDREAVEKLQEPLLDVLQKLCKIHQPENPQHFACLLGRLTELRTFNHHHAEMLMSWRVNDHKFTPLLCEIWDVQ
How it was run: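 Readout: reporter transcript levels by RT-PCR with fluorescent capillary electrophoresis, from HepG2 cells transiently transfected with multiplexed cis-regulated reporters and dosed 24 h. Gain- or loss-of-signal fitted versus DMSO negative control.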

[18] = ATG_GRE_CIS: Attagene CIS-FACTORIAL HepG2 Assay for human Glucocorticoid Response Elements (GRE) (AID 2282947); conditions: HepG2 GRE cis-reporter, Attagene multiplex mRNA; AC50: actives raise or lower the signal unless noted; outcome: actives raise or lower the signal unless noted
How it was run: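 Cells (HepG2) bearing transfected cis-promoter reporter transcription units were treated with chemical for 24 hours. Reporter mRNA was measured via RT-PCR with capillary electrophoresis, and activity was fitted in both directions relative to DMSO.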

[19] = ATG_ISRE_CIS: Attagene CIS-FACTORIAL HepG2 Assay for human Interferon Regulatory Factor 1 (IRF1) binding to an Interferon-Stimulated Response Element (ISRE) (AID 2282948); conditions: HepG2 ISRE cis-reporter (Attagene), mRNA transcription readout; actives raise or lower the signal
How it was run: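 Read-out: fluorescent RT-PCR products resolved by capillary electrophoresis, reporting endogenous transcription factor activity via ISRE-driven reporter mRNA in transfected HepG2 cells dosed for 24 h; gain or loss fitted relative to DMSO.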

[20] = ATG_M_19_CIS: Attagene CIS-FACTORIAL HepG2 Assay for M19 Transcription Factor (Internal Marker) (AID 2282939); conditions: HepG2 Attagene CIS-FACTORIAL M19 internal marker reporter; actives raise or lower the signal
How it was run: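 HepG2, MRTU transient transfection, 24 h dosing. Total RNA → RT-PCR → 6-FAM primer extension → HpaI digest → CE fluorescence. Bidirectional curve fit, DMSO negative control.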

Measured: outcome

COc1cc(OC)nc(NC(=O)NS(=O)(=O)Nc2ccccc2C(=O)N(C)C)n1
not listed: [20]
inactive: all other assays above

O=CC(F)(F)C(F)(F)C(F)(F)F
not listed: [13] | [17]
inactive: all other assays above

CCO[Si](C)(C)OCC
not listed: [17] | [20]
inactive: all other assays above

CC(C)(C)C1CCCCC1O (stereo not drawn)
not listed: [13] | [17]
inactive: all other assays above
